Screening data: PubChem, National Center for Advancing Translational Sciences (NCATS)
Most compounds without a hit are left out; they make up all but 10% or so of the library.
HP1b chromo inh = HTS for Inhibitors of HP1-beta Chromodomain Interactions with Methylated Histone Tails; Chromobox protein homolog 1 (Homo sapiens), P83916; AlphaScreen HP1-beta / biotin-H3K9me3 peptide binding; Potency, µM (highest dose often 114 µM), without a hit: at the top dose activity change, negative = inhibition, hits mostly inhibitors; hit rate 0.56% among 390,000; further: potency means the concentration at half of the fitted maximal effect; nearly all actives have a fitted effect of over 70% in size
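Compound inhibition of the preformed complex between 50 nM HP1-beta and 50 nM biotinylated H3K9me3 peptide was read by AlphaScreen. Buffer was PBS pH 7.4 with 0.01% Tween-20. Incubations ran 30 min at room temperature, with 10 ug/mL donor/acceptor beads.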
JMJD2A Tudor inh = qHTS Assay for Inhibitors of JMJD2A-Tudor Domain; AlphaScreen JMJD2A-Tudor / H3K4me3 peptide binding; Potency, µM (doses to about 114 µM), inactives show at the top dose activity change, negative = inhibition, usual class: inhibitors; hit rate 4.4% among 390,000; AID 504339, 2011; further: potency means the concentration at half of the fitted maximal effect; on the % scale 0 is the no-effect control and ±100 the full control effect; nearly all actives have a fitted effect of over 50% in size
CtBP-E1A blk = qHTS Assay for Inhibitors of the CtBP/E1A Interaction | CtBP / adenovirus E1A interaction (AlphaScreen) | AID 651724, 2012 | activity change, % (no concentration beside the values) | hit rate 0.49% among 340,000 | AlphaScreen GST-E1A/His-CtBP binding, 1536-well; stronger effect = lower value; in the data active means activity change below about -65%; inconclusive means mostly about -30% to -63%; further: on the % scale 0 is the no-effect control and ±100 the full control effect
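Protein mix (5X: 125 nM each GST-E1A, His-CtBP) was incubated with pinned compound 2 h at 37 deg C in dark, in 50 mM Tris pH 8.0 buffer with 300 mM NaCl. Glutathione donor and nickel acceptor beads followed; AlphaScreen signal read after 1 h.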
G9a block = qHTS Assay for Inhibitors of Histone Lysine Methyltransferase G9a | Histone-lysine N-methyltransferase EHMT2 (Homo sapiens), Q96KQ7 | G9a H3K9 monomethylation, AlphaScreen, 2 h | Potency, µM (highest dose often 102 µM), for inactives: top-dose activity, negative = inhibition, actives largely listed as inhibitors | hit rate 8.8% among 350,000; further: potency means the concentration at half of the fitted maximal effect; on the % scale 0 is the no-effect control and ±100 the full control effect; nearly all actives have a fitted effect of over 75% in size
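Enzyme 20 nM + cpd, 15 min RT; add b-H3K9 pep 500 nM / SAM 20 uM; 2 h RT; anti-H3K9me1 Ab 0.5 ug/mL + SA donor / anti-rabbit acceptor beads 20 ug/mL each, 10 min; AlphaScreen read.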
BAZ2B inh = qHTS Assay for Inhibitors of BAZ2B; Bromodomain adjacent to zinc finger domain protein 2B (Homo sapiens), Q9UIF8; AlphaScreen BAZ2B-H3K14Ac peptide displacement; Potency, µM (doses to about 114 µM), inactives show at the highest dose activity change, negative = inhibition, most hits filed as inhibitors; hit rate 4.4% among 360,000; further: potency means the concentration at half of the fitted maximal effect; on the % scale 0 is the no-effect control and ±100 the full control effect; nearly all actives have a fitted effect of over 60% in size
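Protein-peptide AlphaScreen: BAZ2B 50 nM, b-H3K14Ac 50 nM, 1x PBS pH 7.4 + 0.01% Tween-20. Preincubation 30 min RT; cpd 30 min RT (top 110 uM); beads 20 min RT, light-protected.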
Six1-Eya2 blk = qHTS Assay for Inhibitors of the Six1/Eya2 Interaction; AlphaScreen GST-Six1/His-Eya2 binding, biochemical; stronger effect = lower value; hit rate 0.56% among 360,000; Homeobox protein SIX1 (Homo sapiens) + Protein phosphatase EYA2 (Homo sapiens), …; activity change, % (no concentration beside the values); in the data active means activity change below about -65%; inconclusive means mostly about -30% to -63%; further: on the % scale 0 is the no-effect control and ±100 the full control effect
Target sequence (O00167 whole entry, looked up): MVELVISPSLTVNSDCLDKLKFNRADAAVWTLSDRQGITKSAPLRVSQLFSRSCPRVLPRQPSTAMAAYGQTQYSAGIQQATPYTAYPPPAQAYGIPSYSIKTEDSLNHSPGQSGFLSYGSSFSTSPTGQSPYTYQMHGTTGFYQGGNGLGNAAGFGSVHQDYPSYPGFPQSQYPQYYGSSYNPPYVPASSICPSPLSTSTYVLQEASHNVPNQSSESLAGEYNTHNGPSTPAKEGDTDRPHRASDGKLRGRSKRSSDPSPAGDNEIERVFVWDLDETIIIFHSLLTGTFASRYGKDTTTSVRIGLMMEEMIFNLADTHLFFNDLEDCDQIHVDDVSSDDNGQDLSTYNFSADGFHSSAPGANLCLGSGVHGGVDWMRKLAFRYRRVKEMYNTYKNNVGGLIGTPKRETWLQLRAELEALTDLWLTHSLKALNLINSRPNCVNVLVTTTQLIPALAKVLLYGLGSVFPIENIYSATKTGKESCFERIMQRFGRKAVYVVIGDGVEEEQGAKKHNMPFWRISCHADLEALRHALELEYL
Target sequence (Q15475 whole entry, looked up): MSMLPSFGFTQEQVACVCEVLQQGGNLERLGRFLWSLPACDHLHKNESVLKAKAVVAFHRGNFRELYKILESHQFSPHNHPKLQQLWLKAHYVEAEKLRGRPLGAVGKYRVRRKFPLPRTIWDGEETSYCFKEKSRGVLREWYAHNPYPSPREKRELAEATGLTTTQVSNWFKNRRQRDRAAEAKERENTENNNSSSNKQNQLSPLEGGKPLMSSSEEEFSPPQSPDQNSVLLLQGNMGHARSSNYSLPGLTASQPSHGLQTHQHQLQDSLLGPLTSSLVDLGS
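AlphaScreen luminescence read after one hour at 37 °C in darkness. Pin-transferred compounds met GST-Six1 and His-Eya2 protein (5X stock 250 nM/500 nM) plus glutathione donor and Ni-chelate acceptor beads (5X, 50 ug/mL).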
* = called active by the depositor; ? = inconclusive; / = not tested or not shown; ! = not confirmed by another sample; [ ] = another dose, or the depositor's remark. Unless noted, the call rests on the fitted dose curve; in most records, active means well fitted inhibition curve with a large enough effect; inconclusive means small, poorly fitted or top-dose-only effect; inactive means no such curve, though single readings can be large or run the other way.

SMILES	HP1b chromo inh	JMJD2A Tudor inh	CtBP-E1A blk	G9a block	BAZ2B inh	Six1-Eya2 blk
CCCC1=Nc2cc(C(=O)NC3CCCCC3)ccc2Sc2ccc(C)cc21	7%	-22%	/	2%[59 µM]	-12%	/
CC(C)c1nnc(NC(=O)C2CCN(S(=O)(=O)c3ccc(-n4cnnn4)cc3)CC2)s1	22%	-4%	/	6%	0%	4
COc1cc(C=NO)nc(-c2ccccn2)c1	40%	14µM*	3	/	/	-92*
C#CCOCCOCCOCCNc1nc(N2CCN(C(=O)C([C@@H](C)CC)n3cc(C(N)Cc4ccc(O)cc4)nn3)CC2)nc(N2CCN(C(=O)[C@H](CCC(=O)O)n3cc(C(N)[C@H](C)CC)nn3)CC2)n1 (stereo not given in full)	24%	?	-7	13%[12.7 µM]	79µM*	-8
COc1ccc2c(c1)[nH]c1c(N3CCSCC3)ncnc12	11%	-13%	-15	/	?	-12
COc1ccc(NC(=O)CCN2CCN(Cc3ccccc3)CC2)c(OC)c1	22%	-2%	/	17%[0.501 µM]	-7%	-2
CC1(C(=O)Nc2cnc3ccccc3c2)CCN1Cc1ccc(OC(F)(F)F)cc1 (stereo not given)	/	/	6	/	/	1
CCC(=O)c1ccc(OCCn2cncn2)cc1	58%	-8%	8	7%[12.7 µM]	0%	2
Cc1ccc(S(=O)(=O)N(C)/N=C/C=C/c2ccccc2)cc1	20%	-26%	-4	35µM*	-4%	2
COc1ccc(N2CCn3c2nc2c3c(=O)n(CCCc3ccccc3)c(=O)n2C)c(OC)c1	-14%	?	-1	32µM*	?	-1
COc1cc(NC(=O)c2csc(N)n2)cc(C(=O)Nc2cccc(C(F)(F)F)c2)c1	56%	0%	0	-8%[12.7 µM]	-8%	-3
C/C(=N\Nc1ccc(C(F)(F)F)cn1)c1ccc(S(=O)(=O)NCc2ccco2)cc1	38%	-2%[57.1 µM]	6	-10%[59 µM]	3%	2
COC(=O)c1ccc(CNC(=O)c2ccc(OCC(=O)N3CCOCC3)c(OC)c2)cc1	1%	-22%	-16	-25%	11%	5
CN(CCCNC(=O)C1CCC(=O)N1Cc1ccc(F)cc1)c1ccccc1 (stereo not given)	14%	-24%	3	79µM*	-5%	-4
CCOC(=O)C1=C(C)OC(N)=C(C#N)C1c1cc2c(cc1Br)OCO2 (stereo not given)	-9%	-34%	-11	?	-39%	-4
N#Cc1ccc(C(=O)Nc2nnc(-c3cccs3)o2)cc1	15%	56µM*	-1	/	50µM*	-12
COc1cccc(-c2ccc(NC(=O)C3CCCN(Cc4cnn(C(C)C)c4)C3)cc2)c1 (stereo not given)	6%	-34%	-26	-21%	-28%	-15
NC(=O)c1cccc2c1-c1ccccc1/C2=N/NC(N)=S	2%	-30%	/	45µM*	?	-27
CCOC(=O)COc1ccc2nsnc2c1	17%	-5%	10	0%[59 µM]	-6%	6
Cc1nnc(SCC(=O)N(C)C2CCCCC2)s1	17%	-13%	4	-2%	1%	1
COc1ccc(OC)c(NC(=O)CSC2=Nc3ccccc3C3=NC(CCC(=O)NCc4ccccc4)C(=O)N23)c1 (stereo not given)	1%	?	/	-1%[59 µM]	?	/
CCOC(=O)c1cn(CC)c2cc(N3CCCCC3)c(F)cc2c1=O	34%	1%	-1	/	/	-1
COc1ccccc1N1C(=O)c2ccccc2NC1c1ccc(O)cc1 (stereo not given)	22%	3%	-5	9%	-8%	5
CCOC(=O)c1c(-c2ccccc2)csc1NC(=O)c1cc(S(=O)(=O)N2CCOCC2)ccc1C	?	-11%	-25	32µM*	2%	-3
COc1ccccc1CN1CCCC2(CCN(C(C)=O)CC2)C1	/	/	/	-3%[12.7 µM]	/	/
SMILES	HP1b chromo inh	JMJD2A Tudor inh	CtBP-E1A blk	G9a block	BAZ2B inh	Six1-Eya2 blk
O=C(/C=C/c1ccc(Br)cc1)Nc1ccc(S(=O)(=O)Nc2ncccn2)cc1	33%	-14%	/	/	89µM*	0
c1ccc(Nc2scc(-c3ccccc3)[n+]2Cc2ccco2)cc1	?	?	/	16µM*	/	-23
COc1ccccc1CN1CCNC(=O)C1CC(=O)NCCCN1CCCC1=O (stereo not given)	27%	-2%	-7	71µM*	-6%[57.1 µM]	0
Cc1c(C(=O)OC2CCCC2)[nH]c2c1C(=O)CC(c1ccco1)C2 (stereo not given)	4%	?	0	?	?	-6
COc1cccc2sc3cc(C#Cc4ccccn4)ccc3c(=O)c12	-7%	28µM*	-18	/	/	-21
COc1cccc2c1C(=O)c1ccc3ccccc3c1C2=O	17%	?	5	40µM*	?	-8
COC(=O)c1ccc2nc(C3CCCCC3)c(Cc3ccc(C)cc3)n2c1	/	/	2	/	/	1
COc1cccc(-c2ccc(-c3noc(-c4cccs4)n3)c(OC)n2)c1	12%	28%	-5	1.3µM*	2%	-11
Cc1ccc(S(=O)(=O)N2CCN(c3nc(-c4ccco4)nc4ccccc34)CC2)cc1	/	-23%	/	/	/	/
CCN1C(=O)/C(=c2\o/c(=C3\C=Cc4ccccc4N3CC)c(=O)n2CC)SC1=S	-34%	?	6	?	/	-19
CN(Cc1cnc2nc(N)nc(N)c2n1)c1ccc(C(=O)N[C@@H](CCC(=O)O)C(=O)O)cc1	30%	-6%	-27	7.5µM*!	/	?
O=C(Nc1cccc(-c2csc(Nc3ccc(Cl)cc3)n2)c1)c1cc([N+](=O)[O-])cc(C(F)(F)F)c1	11%	-27%	-6	-35%[59 µM]	-13%	-13
CCSc1nc2n(n1)C(c1ccc(C(=O)O)cc1)C(C(=O)Nc1ccccc1C)=C(C)N2 (stereo not given)	51%	-15%	/	-2%[59 µM]	-14%	/
Cc1ccc(S(=O)(=O)c2nc(-c3cccs3)oc2N2CCC(C)CC2)cc1	-17%	?	/	?	?	/
O=C(NCCCN1CCCC1=O)c1cc(S(=O)(=O)N2CCOCC2)ccc1Cl	25%	-6%	0	/	-14%	-9
